A selection: hits, their analogues and other compounds. The true share with any hit is near 4%.
TROY NFkB inh = TROY signaling inhibition. Q293 LMP1-TROYcd NF-kB luciferase reporter, 4 h. inhibition, % at 10 µM. 360,000 compounds, 0.98% hits;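 active = compounds whose plate-normalised and pattern-corrected inhibition of the luciferase reporter signal at the single screening dose is 50% or more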
CF NFkB block = cystic fibrosis NF-kB activation inhibition; inhibition, % at 5 µM; KKLEB NF-kB-GFP reporter, PAF-induced, GFP fluorescence overnight; 360,000 compounds, 0.86% hits; AID 588850;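 active = at least 50% inhibition at 5 µM, scaled per plate between neutral and stimulator controls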;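 note: PAF is a Pseudomonas aeruginosa culture filtrate used as stimulus; plate controls were PAF-stimulated DMSO wells for no effect and unstimulated DMSO wells for full effect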
KKLEB tox = reduces viability of KKLEB cystic fibrosis airway cells; KKLEB CF airway cells viability, ATPlite luminescence, overnight; hits give low values; cells stimulated with P. aeruginosa culture filtrate; activity change (cytotoxicity), % at 5 µM; 360,000 compounds, 0.36% hits; AID 602141;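 active = corrected activity change at or below -50% at 5 µM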
TWEAK-Fn14 inh = blocks TWEAK-Fn14 interaction in a reporter cell assay; TWEAK-stimulated Fn14 reporter cells, luciferase luminescence, 8 h; AID 1159606; 360,000 compounds, 2% hits; inhibition, % at 10 µM; in the data active = inhibition above about 50%
HIF-2a block = inhibitors of HIF-2a; 360,000 compounds, 0.72% hits; 786-0 RCC cells HIF-2a reporter, luciferase luminescence, overnight; inhibition, % at 18.8 µM; AID 624352;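 active = inhibition of the luminescence signal of 40% or more relative to plate controls, in a single-dose primary screen at 18.75 µM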
Peg3 prom inh = reduces Peg3 promoter-driven luciferase expression in HeLa. HeLa PEG-Prom luciferase reporter, luminescence, overnight. inhibition, % at 20 µM. 360,000 compounds, 1.7% hits. AID 588405;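 active = inhibition of at least 50% at 20 µM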
CF NFkB inh conf = CF NF-kB inhibition confirmation, single concentration; KKLEB CF airway cells, PAF-induced NF-kB-GFP fluorescence, overnight; shares compounds with CF NFkB block; 1,300 compounds, 64% hits; inhibition, % at 5 µM; AID 602472; in the data active = inhibition above about 40%;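 note: stimulus PAF is a Pseudomonas aeruginosa filtrate and not platelet activating factor; plate controls were DMSO wells with stimulus for no effect and unstimulated DMSO wells for full effect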
An asterisk follows results filed as active; nt = not tested or not shown.

SMILES	TROY NFkB inh	CF NFkB block	KKLEB tox	TWEAK-Fn14 inh	HIF-2a block	Peg3 prom inh	CF NFkB inh conf
COc1ccc2[nH]c3c(c2c1)CCN1C(=O)C(CC(=O)NCCC2=CCCCC2)C[C@H](C(=O)N2CCCCC2)[C@@]31CCc1ccccc1 (some centres not stated)	5	56*	-49	25	2	27	81*
CC(C)c1nc(C#N)c(NN)o1	21	0	12	21	-2	2	nt
CN(Cc1ccccc1)c1cc2c(c3c1ccn3C)C1CCC2O1 (configuration not stated)	7	7	0	3	-5	-33	nt
COc1ccc(-c2cn[nH]c2-c2ccc(OCc3ccccc3F)cc2O)cc1OC	36	60*	-22	46	20	46	60*
CC(=O)Oc1ccc2nc(-c3ccc(Br)o3)oc(=O)c2c1	16	-12	6	8	16	18	nt
COc1cc(NC(=O)CSc2nnc(-c3cc(C)on3)o2)cc(OC)c1	7	8	8	2	11	12	nt
COc1cc(C(=O)c2cc3c(cc2C)OCO3)cc(OC)c1OC	-9	58*	-19	5	5	-71	82*
CC(C)(C)c1ccc(C(=O)CC(Sc2ccc(Cl)cc2)C(=O)O)cc1 (configuration not stated)	19	88*	-16	26	26	28	4
CC(=O)c1cccc(NC(=O)c2ccc(NC(=O)CC3SC(N4CCCCC4)=NC3=O)cc2)c1 (configuration not stated)	-12	-18	13	2	17	-11	nt
COc1ccc2c(c1OC)C(=O)N1c3ccccc3C(=O)N(c3ccccc3)C21 (configuration not stated)	23	68*	-4	17	-10	44	97*
O=C(COC(=O)C1CCN(c2ccc(C(F)(F)F)cn2)CC1)Nc1cccc(F)c1	-7	64*	-18	-26	-4	-12	19
CC(C)Cc1nnc(NC(=O)CCC(=O)N2CC(C)CC(C)C2)s1 (configuration not stated)	-6	17	-5	2	6	8	nt
O=C(Nc1ccc(OCC(=O)N2CCOCC2)cc1)c1cncc(Br)c1	14	57*	-16	39	3	-4	48*
CNc1ccc(N=Nc2cccc3ncccc23)cc1	-20	18	10	23	11	-266	nt
O=C(CCNS(=O)(=O)c1ccccc1)NNC(=O)c1cccc(Cl)c1	-7	17	-15	11	3	-10	nt
S=c1[nH]nc(-c2ccncc2)n1/N=C/C(Cl)=C\c1ccccc1	22	73*	-13	81*	-134	-83	78*
CC12CCC(=O)C=C1CCC1C2C(O)CC2(C)C1CCC2(O)C(=O)COC(=O)CCC1CCCC1 (configuration not stated)	8	53*	10	-1	32	-9	9
COc1ccc(S(=O)(=O)Nc2ccc(C(N)=O)cc2)cc1C(=O)N1CCCCCC1	-23	-2	9	-6	15	-11	nt
O=[N+]([O-])c1cc(S(=O)(=O)NCCN2CCOCC2)ccc1Sc1nnnn1-c1ccccc1	22	73*	-3	89*	11	42	19
COc1ccc(/C=N/OCC(=O)Nc2cc(C)on2)cc1OC	-14	6	-8	-3	14	13	nt
CC(=O)NC(c1ccccc1)c1nc(-c2cccc(F)c2)cs1 (configuration not stated)	-10	2	-9	11	-85	-23	nt
CCOC(=O)CCCCCC(=O)Nc1ccc2c(c1)C(=O)N([C@H](C)CO)C[C@@H](C)[C@@H](CN(C)C(=O)CCC(F)(F)F)OCCCC[C@H](C)O2	8	13	0	-8	19	4	nt
COc1ccccc1C#Cc1ccc2c(=O)c3ccccc3n(C)c2c1	-9	-5	-7	45	-115	-22	nt
CC1CCCC(NC(=O)/C=C/c2c(F)cccc2Cl)C1C (configuration not stated)	-63	24	-7	-52	-192	-121	nt
